PubChem BioAssay
Active and inactive are the calls of the source.

How the values were obtained:
[1] = biological target: Albumin (Bos taurus) (UniProt P02769); test: bovine serum albumin binders on microarray, profiling panel, artefact control for SMM control protein annotation, biochemical, small-molecule microarray, Alexa647 label, 635/667 nm fluorescence (AID 1118); details: BSA-A647 binding, fluorescence 635 nm, higher = more signal;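 note: score merges 667 nm emission intensity and signal-to-noise per printed compound spot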
Albumin (Bos taurus), sequence (P02769 whole entry, looked up): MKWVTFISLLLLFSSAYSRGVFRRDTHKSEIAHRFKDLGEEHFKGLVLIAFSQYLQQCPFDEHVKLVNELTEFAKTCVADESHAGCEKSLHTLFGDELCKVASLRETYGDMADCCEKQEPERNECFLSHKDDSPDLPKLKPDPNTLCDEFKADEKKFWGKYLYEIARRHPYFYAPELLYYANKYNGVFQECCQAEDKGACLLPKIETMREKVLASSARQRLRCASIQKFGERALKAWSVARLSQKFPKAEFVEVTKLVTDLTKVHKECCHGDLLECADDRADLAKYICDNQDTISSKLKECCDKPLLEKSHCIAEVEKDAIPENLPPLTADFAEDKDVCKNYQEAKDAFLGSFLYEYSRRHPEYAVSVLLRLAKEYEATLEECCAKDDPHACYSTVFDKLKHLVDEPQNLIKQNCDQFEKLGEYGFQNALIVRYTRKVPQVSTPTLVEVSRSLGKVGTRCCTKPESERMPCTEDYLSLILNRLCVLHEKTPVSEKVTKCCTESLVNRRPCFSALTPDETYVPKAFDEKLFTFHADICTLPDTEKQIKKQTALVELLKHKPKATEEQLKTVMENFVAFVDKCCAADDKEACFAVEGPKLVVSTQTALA

[2] = small-molecule microarray binders of probe aXIP, primary screen, biochemical, NeuroSMM set, 635/667 nm fluorescence (AID 1119); details: higher = more signal, called active from +8 up or from −8 down;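 note: probe is the protein aXip251-270 applied at 1 µg/mL to compound-printed slides; binding of probe to printed compounds measured as 667 nm fluorescence plus signal to noise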
[3] = small-molecule binders of probe aNOTCH3, primary screen, biochemical, small-molecule microarray, 635/667 nm fluorescence (AID 1120); details: higher = more signal;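 note: probe is a biotin-tagged antibody raised against NOTCH3 rather than NOTCH3 protein; score merges spot fluorescence near 667 nm with spot signal to noise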
[4] = small-molecule binders of probe aNOTCH2, primary screen, biochemical, small-molecule microarray, 635/667 nm fluorescence (AID 1121); details: higher = more signal;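 note: score merges feature fluorescence read at 667 nm with its signal to noise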
[5] = biological target: Carbonic anhydrase 2 (Homo sapiens) (UniProt P00918); test: CAII small-molecule binders, profiling panel, biochemical, small-molecule microarray, Alexa647-labelled CAII (AID 1122); details: CAII-A647 binding fluorescence, higher = more signal
[6] = COS7 lysate on small-molecule microarray, probe aHis, 635 nm (AID 1123); details: COS7 cell lysate, fluorescence, higher = more signal;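 note: z-score combines 667nm fluorescence intensity with signal-to-noise per printed compound spot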
[7] = compound binding in COS7 lysate, probe aLAP1, primary screen, cell lysate, small-molecule microarray (AID 1124); details: probe aLAP1, fluorescence, higher = more signal;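 note: lysate comes from COS7 cells expressing LAP1 and is applied at 0.3 µg/mL; score merges spot fluorescence near 667 nm with signal-to-noise over triplicate slides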
[8] = system: Sam68 (KHDRBS1); test: Sam68 small-molecule binders, primary screen, biochemical, small-molecule microarray, 635 nm fluorescence (AID 1125); details: small-molecule microarray binding, higher = more signal;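 note: score merges 667 nm channel intensity with signal to noise over triplicate slides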
[9] = system: Chordin-like protein 2 (CHRDL2); test: CHRDL2 small-molecule binders, primary screen, biochemical, small-molecule microarray, 635 nm fluorescence (AID 1126); details: small-molecule microarray binding, fluorescence 635 nm; higher = more signal;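 note: printed compound slides probed with Chrdl2 protein at 4 µg/mL for 1 h at 4 C; score merges 667 nm emission intensity with signal to noise over three replicate slides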
[10] = biological target: Concanavalin-A (Canavalia ensiformis) (UniProt P02866); test: ConA small-molecule binders, primary screen, artefact control for SMM control protein annotation, biochemical, small-molecule microarray, Alexa647 label, 635 nm (AID 1127); details: ConA-A647 binding fluorescence, higher = more signal;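 note: z combines 667 nm emission intensity with signal-to-noise across three replicate slides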
Concanavalin-A (Canavalia ensiformis), sequence (P02866 whole entry, looked up): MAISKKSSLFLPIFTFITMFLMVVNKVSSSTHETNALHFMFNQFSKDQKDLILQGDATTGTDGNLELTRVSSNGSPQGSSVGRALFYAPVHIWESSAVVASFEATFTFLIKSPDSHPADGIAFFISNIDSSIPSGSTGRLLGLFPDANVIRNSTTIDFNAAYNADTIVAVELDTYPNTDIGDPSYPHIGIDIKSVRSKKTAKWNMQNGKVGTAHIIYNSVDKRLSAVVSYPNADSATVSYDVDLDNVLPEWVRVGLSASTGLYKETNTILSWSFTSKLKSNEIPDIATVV

| Structure (SMILES) | composite z-score [1] | composite Z-score [2] | composite z-score [3] | composite z-score [4] | composite z-score [5] | composite z-score [6] | composite z-score [7] | composite z-score [8] | composite z-score [9] | composite z-score [10] |
| --- | --- | --- | --- | --- | --- | --- | --- | --- | --- | --- |
| COc1ccc(C#Cc2ccc3c(c2)[C@]2(C(=O)N3)[C@H](C(=O)N3CCc4cc(OC)c(OC)cc4C3)[C@H]3C(=O)O[C@H](c4ccccc4)[C@H](c4ccccc4)N3[C@@H]2c2ccc(O)cc2)cc1 | 0.845 | 1.1 (inactive) | 0.0562 | 0.0397 | 0.432 | 1.46 | -0.0296 | 1.3 | 0.137 | 1.13 |
| O=C1C[C@@](C(=O)NCC(F)(F)F)(c2ccc([N+](=O)[O-])cc2)[C@@H](c2ccc(CO)cc2)N1C1CCCCC1 | 0.52 | 0.391 (inactive) | 0.0488 | 0.0257 | 0.685 | 3.17 | 1.21 | 1.29 | 0.489 | 1.15 |
| CCOC(=O)C1=CC[C@@H](c2ccccc2C(F)(F)F)N(S(=O)(=O)c2ccc(C)cc2)C1 | 0.959 | 0.917 (inactive) | 0.694 | 0.311 | 0.411 | 1.57 | 0.95 | 1.1 | -0.41 | 1.13 |
| O=C1OCCC=C[C@H]2OC34C=CCN(c5ccc(Cl)cc5)C(=O)[C@H]3N(CCCCCO)C(=O)[C@@H]4C12 (stereo not given in full) | 0.772 | 0.728 (inactive) | -0.0663 | -0.0714 | 0.873 | 0.848 | 0.281 | 0.25 | -0.27 | -1.21 |
| NC(=O)NCC#Cc1ccc2c(c1)[C@]1(C(=O)N2)[C@H](C(=O)O)[C@H]2C(=O)O[C@H](c3ccccc3)[C@H](c3ccccc3)N2[C@@H]1c1ccccc1OCCO | 0.501 | 0.434 (inactive) | 0.199 | 0.0505 | 0.372 | 0.329 | -0.0878 | 0.685 | 0.915 | 1.11 |
| COC(=O)[C@@]1(Cc2ccc(OC)cc2)[C@H]2c3cc(C(=O)N4CCCC4)n(CCc4cc5ccccc5[nH]4)c3C[C@H]2CN1C(=O)c1ccccc1 | 1.01 | 1.33 (inactive) | 0.353 | 0.213 | 0.587 | 3.04 | 0.816 | 1.31 | -0.65 | 1.13 |
| NC(N)=NCc1cn(CCc2c[nH]c3ccccc23)nn1 | 0.566 | 0.354 (inactive) | -0.0647 | -0.12 | 0.633 | 0.421 | 0.262 | 0.714 | 0.866 | 0.948 |
| CCCNC(=O)[C@@]1(c2ccc([N+](=O)[O-])cc2)CC(=O)N(C2CCCCC2)[C@@H]1c1ccc(CO)cc1I | 0.529 | 0.116 (inactive) | -0.0328 | -0.0635 | 0.71 | 1.73 | 0.521 | 1.25 | -0.0452 | 1.07 |
| O=C1c2ccccc2[C@](Cc2ccccc2I)(C(=O)NCc2ccccc2)[C@H](c2ccc(CO)cc2)N1C1CCCCC1 | 0.861 | 0.534 (inactive) | 0.16 | -0.0997 | 0.601 | 1.21 | 0.576 | 1.12 | 0.271 | 1.23 |
| O=C1c2ccccc2[C@@]2(Cc3ccccc3N(C3CC3)C2=O)[C@H](c2ccc(CO)cc2)N1C1CCCCC1 | 0.804 | -0.481 (inactive) | -0.125 | -0.0804 | 0.269 | 0.154 | 0.586 | -0.728 | -0.431 | -1.02 |
| CC(C)(C)OC(=O)CC[C@]1(C(=O)O)N=C(c2ccc(OCCCO)cc2)O[C@H]1c1ccccc1 | 0.419 | -0.179 (inactive) | 0.318 | -0.203 | 0.808 | 0.787 | 0.448 | -0.612 | -0.556 | 0.206 |
| [N-]=[N+]=Nc1ccccc1C[C@@]1(C(=O)O)N=C(c2ccc(OCCCO)cc2)O[C@@H]1c1ccccc1 | 0.952 | 0.77 (inactive) | 0.0208 | -0.0895 | 0.799 | 2.76 | 0.45 | 1.03 | -0.777 | 1.15 |
| COCCCNC(=O)[C@]1(Cc2ccccc2N=[N+]=[N-])N=C(c2ccc(OCCCO)cc2)O[C@@H]1c1ccccc1N=[N+]=[N-] | 0.99 | 0.0401 (inactive) | 0.0348 | -0.0372 | 0.666 | 2.33 | -0.0886 | 1.3 | -0.502 | 1.09 |
| COc1cc2c(cc1OC)CN(C(=O)[C@H]1[C@@H]3C(=O)O[C@@H](c4ccccc4)[C@@H](c4ccccc4)N3[C@@H](c3ccc(OCCO)cc3)[C@]13C(=O)Nc1ccc(C#CC4(O)CCCCCC4)cc13)CC2 | 0.822 | -0.195 (inactive) | -0.337 | -0.126 | 0.619 | 1.52 | 0.491 | 1.29 | 0.739 | 1.18 |
| CC(C)N1C(=O)[C@@]2(c3ccc([N+](=O)[O-])cc3)CC(=O)N(C3CCCCC3)[C@@H]2c2ccc(CO)cc21 | -0.545 | 0.633 (inactive) | -0.215 | -0.12 | 0.222 | -0.0857 | 0.398 | 0.123 | 0.208 | 0.684 |
| CC1CC/C=C\[C@H]2OC34C=CCN(CCN5CCOCC5)C(=O)[C@H]3N(CCO)C(=O)[C@@H]4C2C(=O)O1 (stereo not given in full) | -0.0406 | 0.377 (inactive) | -0.22 | -0.104 | 0.802 | -0.265 | 0.973 | -2.29 | -1.02 | -0.889 |
| C=CCN1C(=O)[C@@]2(O[C@@H](CCO)[C@H]([Si](C)(C)c3ccc(OC)cc3)[C@H]2C)c2cc(N3C(=O)c4ccccc4Oc4ccccc43)ccc21 | 0.593 | 0.0553 (inactive) | -0.145 | -0.133 | 0.307 | 1.15 | 0.478 | 0.522 | -0.0806 | 0.854 |

| Structure (SMILES) | composite z-score [1] | composite Z-score [2] | composite z-score [3] | composite z-score [4] | composite z-score [5] | composite z-score [6] | composite z-score [7] | composite z-score [8] | composite z-score [9] | composite z-score [10] |
| --- | --- | --- | --- | --- | --- | --- | --- | --- | --- | --- |
| CC1CC/C=C\[C@H]2OC34C=CCN(C(C)C)C(=O)[C@H]3N(CCCCCO)C(=O)[C@@H]4C2C(=O)O1 (stereo not given in full) | -1.51 | -0.362 (inactive) | -0.289 | -0.153 | 0.939 | -0.384 | 0.839 | -0.925 | -1.69 | -0.486 |
| CC(C)c1ccc(NN2C(C(O)c3ccco3)C=CC3C(=O)N(c4ccccc4)C(=O)C32)cc1 (stereo not given) | 0.488 | 0.204 (inactive) | 0.133 | 0.124 | 0.762 | 2.18 | 0.219 | 1.14 | -0.394 | 1.17 |
| CCOC(=CC(=O)OC)CC(O)c1cccc(Cl)c1 (stereo not given) | 0.451 | -0.114 (inactive) | -0.17 | -0.176 | 0.606 | 1.47 | 0.49 | 0.505 | -1.42 | 0.0032 |
| COC(=O)[C@@]1(Cc2ccc(F)cc2)[C@H]2c3cc(C(=O)N4CCCC4)n(CCc4c[nH]c5ccc(OC)cc45)c3C[C@H]2CN1C(=O)c1ccccc1 | 0.871 | 0.298 (inactive) | 1.43 | 0.849 | 0.313 | 2.33 | -0.143 | 0.929 | -0.0865 | 1.09 |
| C=C[C@@H](C)[C@H](OC(=O)Nc1ccc(SC)cc1)c1ccc(OCCO)cc1 | -0.145 | -0.109 (inactive) | 0.132 | -0.259 | 0.449 | 0.476 | -0.0181 | -0.867 | -0.61 | -0.345 |
| CC(C)NC(=O)[C@@]1(C)c2ccccc2C(=O)N(C(C)C)[C@H]1c1ccc(CO)cc1 | 0.177 | 0.22 (inactive) | -0.471 | -0.132 | 0.541 | 2.61 | -0.217 | 0.121 | -2.33 | -0.233 |
| CC(C)OC(=O)CC(=O)CC(O)c1cccc(C#N)c1 (stereo not given) | 0.586 | 0.586 (inactive) | 0.178 | -0.022 | 0.522 | 1.03 | 0.0279 | 1.35 | -0.591 | 1.13 |
| Cc1ccc(S[C@]2(C(=O)NCc3ccccc3)CC(=O)N(C(C)C)[C@@H]2c2ccc(CO)cc2I)cc1 | 0.838 | 0.46 (inactive) | -0.221 | -0.0268 | 0.304 | 2.56 | 0.704 | -0.29 | -1.59 | -1.29 |
| CCOc1cc(C(O)C2C=CC3C(=O)N(C)C(=O)C3N2N2CCCCC2)ccc1O (stereo not given) | 0.534 | 0.293 (inactive) | 0.135 | -0.0106 | 0.709 | 0.733 | 0.14 | 0.0667 | 0.278 | 0.852 |
| COC(=O)C1(Cc2ccccc2)C=C2C(=C(C(C)C)C(=O)C2C)CN1 (stereo not given) | 0.628 | 2.34 (inactive) | 0.183 | 0.168 | 0.676 | 1.62 | 0.6 | -1.52 | -1.3 | -1.83 |
| CCOC(=O)C[C@H]1[C@H](OC(=O)Cc2ccc3c(c2)OCO3)[C@@H](NC(=O)C2CCCCC2)c2cc(OCCCO)ccc2N1C(=O)c1ccc2ccccc2n1 | 0.245 | -0.608 (inactive) | 0.0418 | 0.358 | 0.312 | 0.746 | 0.15 | 1.08 | 1.21 | 0.662 |
| C=CCNC(=O)[C@H]1[C@@H]2C(=O)O[C@@H](c3ccccc3)[C@@H](c3ccccc3)N2[C@@H](c2ccccc2OCCO)[C@]12C(=O)N(C(=O)OCCOC)c1ccc(C#CC3=CCCCC3)cc12 | -0.286 | -0.0127 (inactive) | 0.345 | 0.148 | 0.55 | 1.33 | 1.01 | 1.3 | 0.51 | 0.942 |
| COc1ccc([Si](C)(C)[C@H]2[C@H](CCn3cc([C@H](O)c4ccccc4)nn3)O[C@@]3(C(=O)N(Cc4cccc(N5C(=O)c6cccc7cccc5c67)c4)c4ccccc43)[C@@H]2C)cc1 | 0.145 | 0.674 (inactive) | -0.185 | -0.159 | 0.339 | 0.501 | -0.0631 | 0.258 | -1.54 | -0.24 |
| CCOC(=O)C1=CC[C@@H](c2cc(Cl)ccc2Cl)N(S(=O)(=O)c2ccc(C)cc2)[C@H]1c1ccc(OC)cc1 | 0.596 | 0.552 (inactive) | 0.258 | 0.586 | 0.25 | 0.515 | 0.325 | -0.0808 | -0.362 | -1.21 |
| C[C@H]1ON(c2ccc(C(=O)OC(C)(C)C)cc2)[C@@H](c2ccc(O)cc2)[C@@H]1C(=O)N1C(=O)OC[C@@H]1c1ccccc1 | 0.393 | -0.281 (inactive) | 0.0218 | -0.126 | 0.454 | 0.741 | 0.295 | 1.32 | 0.456 | 0.768 |
| CN(C)CCCCNC(=O)[C@H]1C[C@H]2C(=O)N[C@@H](CCCCN(C)C)C(=O)N2[C@H]1c1cccc(OCCO)c1 | 0.418 | -1 (inactive) | 0.0691 | -0.237 | 0.18 | 2.21 | 0.518 | 1.31 | 1.39 | 1.14 |
